# Results: PMC4552634, “A New Set of Chemical Starting Points with Plasmodium falciparum Transmission-Blocking Potential for Antimalarial Drug Discovery” (PLoS ONE, 2015)
# Screen size: about 13,000 compounds; about 3,200 (25%) showed an effect of 50% or more. The list shows a part of the results.
# System: P. falciparum stage V gametocytes
# Design: BacTiter-Glo ATP luminescence viability of purified stage V gametocytes in 384-well plates, per cent inhibition versus DMSO
# Details: 48 h, 5 µM; inhibitor
row,SMILES,% Inhibition [%]
1,Cc1cc(Nc2cc(Cl)cc(Cl)c2)nc(N)n1 [TCMDC-123780],13.41
2,CCn1c(-c2nc(-c3ccc4c(c3)OCO4)cnc2N)nc2cnccc21 [TCMDC-135178],6.285
3,CCn1cc(CN2CCCC(C(=O)Nc3ccc(-c4nc5ccccc5[nH]4)cc3)C2)cn1 (stereo not shown) [TCMDC-124674],-65.71
4,CCCCCN1CCCN(Cc2cccc(NC(=O)c3cc4ccccc4s3)c2)CC1 [TCMDC-141872],97.12
5,CCCCN(CCCC)C(=N)c1cccc2c1CCCC2 [TCMDC-131553],17.3
6,COc1cc(NC2=C(c3ccccc3)C(=O)c3ccccc32)ccn1 [TCMDC-135283],73.83
7,O=C(C=Cc1ccc(C(=O)Nc2ccc(C3=NCCN3)cc2)cc1)Nc1ccc(C2=NCCN2)cc1 [TCMDC-137212],61.27
8,CC(CCc1ccccc1)NCC(O)c1ccc2c3c(cccc13)S(=O)(=O)N2C (stereo not drawn) [TCMDC-131253],8.689
9,O=C(/C=C/c1ccc(Cl)c(Cl)c1)Nc1cccc(CN2CCC(c3c[nH]c4ccc(O)cc34)CC2)c1 [TCMDC-139634],-96.41
10,CS(=O)(=O)c1ccc(-c2cc(C(F)(F)F)nc(N[C@@H]3CCCC[C@H]3OCc3ccccc3)n2)cc1 [TCMDC-138567],-4.461
11,O=C(Nc1ccc2c(c1)CCC2)c1cccc(CN2CCCN(Cc3cccc(O)c3)CC2)c1 [TCMDC-135957],14.29
12,Cc1cc(CNCCCCCCCNCc2cccc([N+](=O)[O-])c2)ccc1O [TCMDC-140416],12.73
13,c1ccc(OCCCCN2CCCCC2)cc1 [TCMDC-124256],16.85
14,CN1CCC(NCc2ccc(-c3cnc(NCc4ccccc4)nc3)cc2)CC1 [TCMDC-134120],82.56
15,CC1(C)N=C(N)N=C(N)N1OCc1cccc(C#N)c1 [TCMDC-124037],-12.77
16,COc1ccc(CNCc2cccc(-c3ccc(-c4nc5c(C)cccc5[nH]4)cc3)c2)cc1 [TCMDC-132726],-14.09
17,OCCN1CCN(c2nc(Nc3cccc(F)c3)c3cnn(-c4ccccc4)c3n2)CC1 [TCMDC-124948],87.2
18,C=CCOC1OC(COC(c2ccccc2)(c2ccccc2)c2ccccc2)C(OC(C)=O)C(OC(C)=O)C1NC(C)=O (stereo not shown) [TCMDC-131992],13.79
19,O=C(O)c1cc(C(F)(F)F)co1 [TCMDC-124155],-1.887
20,O=C(Nc1ccc(Cl)cc1)Nc1ccc(OCC(O)CN2CCCCC2)cc1 (stereo not shown) [TCMDC-123519],4.072
21,Cc1noc(C)c1-c1ccc2c(Nc3ccccc3C(C)(C)C)c(C(=O)NCc3cccc4ccccc34)cnc2c1.Cl [TCMDC-136375],-44.64
22,CC(C)Cn1cc(C2CCN(CCN3CCC(CNC(=O)c4ccc(-c5ccc(C#N)cc5)cc4)CC3)CC2)c2ccccc21 [TCMDC-138849],100.8

row,SMILES,% Inhibition [%]
1,N#Cc1ccc2c(c1)CN(CCCCNC(=O)c1ccc(-c3ccccc3)cc1)CC2 [TCMDC-139091],8.247
2,O=[N+]([O-])c1ccccc1/C=N/Nc1ccnc2cc(Cl)ccc12 [TCMDC-123965],-67.83
3,CCCCCCn1c(Sc2ccc(C#N)c([N+](=O)[O-])c2)nnc1-c1ccc(N(C)C)cc1 [TCMDC-135618],23.6
4,CC(C)C[C@H]1C(=O)N[C@H](C2Cc3ccccc3C2)C(=O)N1[C@@H](C(=O)Nc1ccccc1OCc1ccccc1)c1ccc(F)cc1F [TCMDC-138775],-10.16
5,CCc1ccccc1N=C1c2c(cccc2[N+](=O)[O-])C(=O)C1C(C)=O (stereo not shown) [TCMDC-125760],-10.56
6,CS(=O)(=O)NCCCNCc1ccc(-c2ccc(-c3nc4ccc(F)cc4[nH]3)s2)cc1 [TCMDC-133084],18.31
7,OCCN1CCN(Cc2ccc(-c3cccc(-c4nc5ccc(C(F)(F)F)cc5[nH]4)c3)cc2)CC1 [TCMDC-133024],24.38
8,COc1ccc(CNCc2cccc(-c3ccc(-c4nc5cccc(C)c5[nH]4)s3)c2)cc1.O=C(O)C(F)(F)F [TCMDC-132722],2.559
9,Cc1cc(Cc2ccc(S(=O)(=O)c3cc4c(cc3O)CCN(C)CC4)cc2)ccc1Cl [TCMDC-135485],17.27
10,c1cn(CCCNc2ncc(-c3ccsc3)c(-c3nccs3)n2)cn1 [TCMDC-125364],29.61
11,Cc1nc(N)nc(N)c1-c1cccc(Cl)c1 [TCMDC-137375],13.21
12,CCCCCCNC(=O)c1nn(CCN2CCC(N3CCCC3)CC2)cc1-c1ccc(Cl)c(Cl)c1 [TCMDC-141907],27.94
13,CCN(CC)CCNc1cc(C)nc(/N=C(\N)Nc2ccc(Cl)cc2)n1 [TCMDC-137477],81.2
14,CS(=O)(=O)N(CC(O)Cn1c2ccc(Cl)cc2c2cc(Cl)ccc21)c1ccccc1 (stereo not shown) [TCMDC-124039],35.36
15,Cc1cc(NCCC(=O)Nc2ccccc2)nc(NCC2CCCCC2)n1 [TCMDC-134926],-30.27
16,OC(CNc1ccnc(Nc2cccc(Cl)c2)n1)c1ccc(C(F)(F)F)cc1 (stereo not drawn) [TCMDC-136596],-49.28
17,Cc1cccc2nc(-c3cccc(-c4ccc(C(=O)NCCc5ccc(O)c(=O)[nH]5)cc4)c3)[nH]c12 [TCMDC-132490],-25.23
18,CC(C)NCc1cccc(-c2ccc(NC(=O)c3ccc(F)cc3)cc2)c1 [TCMDC-132666],-42.89
19,Oc1ccc(CCNCc2ccc(OCc3ccccc3)c(OCc3ccccc3)c2)cc1 [TCMDC-131868],6.388
20,O=C(/C=C/c1ccc(Cl)cc1)NCCCCCN1CCC(C(=O)Nc2ccc(Cl)cc2)CC1 [TCMDC-136115],64.6
21,CCOc1ccc(C(=O)Nc2cc3c(c(C(F)(F)F)c2)CCNC3)cc1Cl [TCMDC-139751],25.29
22,COc1ccc(CCNCCCCCCNCCc2ccc(-c3ccccc3)cc2)cc1OC [TCMDC-131267],96.14

row,SMILES,% Inhibition [%]
1,CCc1cccc2sc(N3CCN(C(=O)c4ccc([N+](=O)[O-])o4)CC3)nc12 [TCMDC-124317],88.03
2,Cc1cc(NC(=O)[C@H](CC(C)C)Nc2ccc(C#N)c3ccccc23)ccc1F [TCMDC-136623],-63.41
3,N#Cc1c(N2CCCCCC2)nc(N)c2c(N)nc3c(c12)CC(=O)N3c1ccc(F)cc1 [TCMDC-123902],44.67
4,CCCCCCN(C(=O)OCc1ccccc1)C1CCN(C(=O)OC(C)(C)C)CC1C(=O)OCC (stereo not drawn) [TCMDC-140339],26.28
5,COc1cc2nc(N(C)C)nc(Nc3ccc(OCc4ccccc4)cc3)c2cc1OC [TCMDC-137183],59.63
6,O=C(/C=C/c1ccc(Cl)c(Cl)c1)NCCCCCN1CCC(NC(=O)Nc2cccc(Cl)c2F)CC1 [TCMDC-135721],-53.7
7,O=C(NC1CCC(CN2CCC(c3c[nH]c4ccccc34)CC2)CC1)c1cnn(-c2ccccc2)c1-c1ccccc1Cl (stereo not shown) [TCMDC-140375],25.23
8,O=C(Nc1ccc(OC2CCN(Cc3ccccc3)C2)c(Cl)c1)c1ccc(F)cc1 (stereo not drawn) [TCMDC-133972],8.518
9,Cn1cccc1C(=O)C(=O)Nc1cccc(-c2ccc(-c3nc4ccc(C(F)(F)F)cc4[nH]3)cc2)c1 [TCMDC-136910],0.09328
10,CS(=O)(=O)c1ccc(CCNCc2ccc(-c3ccc(CN(C(=O)c4ccc(Cl)nc4)C4CCN(Cc5ccccc5)CC4)cc3)nc2)cc1 [TCMDC-141519],96.79
11,CN(C)c1ccc(N2C(N)=NC(N)=NC23CCCC3)cc1 [TCMDC-123607],9.069
12,Cc1ccc(Nc2cc(C)nn2-c2nc(C)cc(=O)[nH]2)cc1 [TCMDC-123713],62.43
13,COc1ccc(C2CC(c3ccccc3O)=NN2C(=O)c2ccco2)cc1OC (stereo not drawn) [TCMDC-125347],-56.68
14,COc1ccc2c(C)cc(NCCCN(C)C)nc2c1 [TCMDC-124046],8.685
15,COCCNCc1cccc(-c2cccc(CN(C(=O)Nc3ccccc3)C3CCN(Cc4ccccc4)CC3)c2)c1 [TCMDC-140586],56.29
16,CC[C@H](NC(=O)c1ccc(NC(=O)OC(C)(C)C)cc1)C(=O)N[C@@H](CO)C(=O)NCCCCc1ccccc1 [TCMDC-137189],5.299
17,N=C(N=C(NCCCCCCNC(=NC(=N)Nc1ccc(Cl)cc1)N1CCCCC1)N1CCCCC1)Nc1ccc(Cl)cc1 [TCMDC-131811],119.8
18,O=C(Nc1nc2cc(S(=O)(=O)NCCc3cccc(F)c3)ccc2n1CCCn1ccnc1)c1ccc(Cl)cc1 [TCMDC-141623],-29.17
19,COCCOc1ccc(Nc2nccc(-c3c(-c4cccc(NC(=O)c5c(F)cccc5F)c4)nn4ccccc34)n2)cc1F [TCMDC-135995],27.09
20,Cc1cc(=O)c(-c2ccc(Oc3ccc(Cl)cc3Cl)cc2)c(C)[nH]1 [TCMDC-137267],10.5
